The list is not random: actives were taken first. Their share in the collection is about 10%.
Six1-Eya2 inh = blocks human Six1 binding to Eya2; AID 651725; Q15475+O00167; activity change, % (concentration not given with the values); hit rate 0.56% among 360,000; AlphaScreen GST-Six1/His-Eya2 binding, biochemical; stronger effect = lower value; in the data active means activity change below about -65%; inconclusive means mostly about -30% to -63%
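GST-Six1 + His-Eya2 (5X stock: 250/500 nM); Tris pH 8.0, 300 mM NaCl, 0.05% BSA, 0.02% Tween 20; GSH donor/Ni acceptor beads; 1 h 37 °C dark; AlphaScreen readout.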
BAZ2B inh = inhibitors of human BAZ2B bromodomain; Q9UIF8; AlphaScreen BAZ2B-H3K14Ac peptide displacement; Potency, µM (series often up to 114 µM), hits mostly inhibitors; hit rate 4.4% among 360,000; AID 504333; further: nearly all actives have a fitted effect of over 60% in size
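Inhibition is scored as reduced AlphaScreen emission. The BAZ2B/b-H3(5-23)K14Ac complex (50 nM each) in PBS pH 7.4, 0.01% Tween-20 meets compound (up to 110 uM) for 30 min at RT before bead addition.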
G9a block = G9a (human) methyltransferase inhibition; Q96KQ7; G9a H3K9 monomethylation, AlphaScreen, 2 h; Potency, µM (doses to about 102 µM), hits mostly inhibitors; hit rate 8.8% among 350,000; AID 504332; further: nearly all actives have a fitted effect of over 75% in size
Target sequence (Q96KQ7 913-1193 limits assumed): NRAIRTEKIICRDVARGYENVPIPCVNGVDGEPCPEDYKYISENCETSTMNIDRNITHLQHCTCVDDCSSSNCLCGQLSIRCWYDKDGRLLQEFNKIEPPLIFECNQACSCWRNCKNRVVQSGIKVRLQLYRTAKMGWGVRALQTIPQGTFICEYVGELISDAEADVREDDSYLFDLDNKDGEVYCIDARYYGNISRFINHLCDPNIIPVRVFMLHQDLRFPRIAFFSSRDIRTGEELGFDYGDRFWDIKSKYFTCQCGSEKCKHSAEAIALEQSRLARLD
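AlphaScreen read-out: biotin-H3K9 peptide (500 nM) methylation by 20 nM enzyme with 20 uM SAM, 2 h at room temperature after 15 min compound preincubation; anti-monomethyl H3K9 antibody plus donor/acceptor beads, 10 min dark.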
HP1b chromo inh = inhibitors of HP1-beta chromodomain binding to methylated histone tails. AlphaScreen HP1-beta / biotin-H3K9me3 peptide binding. hit rate 0.56% among 390,000. Potency, µM (top dose mostly 114 µM), usual class: inhibitors. AID 540317. P83916; further: nearly all actives have a fitted effect of over 70% in size
Target sequence (P83916 whole entry, looked up): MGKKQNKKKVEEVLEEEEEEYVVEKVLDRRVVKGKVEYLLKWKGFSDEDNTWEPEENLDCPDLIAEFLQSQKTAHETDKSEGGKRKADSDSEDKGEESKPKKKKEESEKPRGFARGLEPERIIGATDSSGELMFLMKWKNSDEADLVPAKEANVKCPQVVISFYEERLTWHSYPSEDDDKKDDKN
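AlphaScreen: HP1-beta (50 nM) preformed 30 min with biotin-H3(1-18)K9me3 peptide (50 nM) in PBS pH 7.4, 0.01% Tween-20. Compound added for 30 min at RT, then streptavidin donor/nickel chelate acceptor beads (10 ug/mL) for 30 min.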
CtBP-E1A blk = blocks the CtBP interaction with E1A | AlphaScreen GST-E1A/His-CtBP binding, 1536-well; stronger effect = lower value | activity change, % (concentration not given with the values) | hit rate 0.49% among 340,000 | AID 651724; in the data active means activity change below about -65%; inconclusive means mostly about -30% to -63%
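GST-E1A and His-tagged CtBP (125 nM each as 5X stock) were preincubated with pin-transferred compound for 2 h at 37 °C in the dark, then glutathione donor and nickel acceptor beads were added for 1 h before AlphaScreen reading.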
JMJD2A Tudor inh = blocks the human JMJD2A Tudor domain | AlphaScreen JMJD2A-Tudor / H3K4me3 peptide binding | O75164 | AID 504339 | Potency, µM (highest dose often 114 µM), actives largely listed as inhibitors | hit rate 4.4% among 390,000; further: nearly all actives have a fitted effect of over 50% in size
Numbers stand for hits; i = inactive; ? = inconclusive; nt = no result given; [ ] = remark or other dose. Unless noted, the call rests on the fitted dose curve; in most records, active means well fitted inhibition curve with a large enough effect; inconclusive means small, poorly fitted or top-dose-only effect; inactive means no such curve, though single readings can be large or run the other way.

SMILES | Six1-Eya2 inh | BAZ2B inh | G9a block | HP1b chromo inh | CtBP-E1A blk | JMJD2A Tudor inh
CN(C)c1ncc2nc(-c3ccc(Cl)cc3)c(=O)n(C)c2n1 | nt | nt | i[0.501 µM] | nt | nt | nt
CC(C)C(c1nnnn1Cc1ccc(F)cc1)N1CCN(c2ccc(O)cc2)CC1 (stereo unspecified) | i | i | 13µM | 71µM | i | 40µM
CC(=O)c1ccc(OCc2cc(=O)n3ccsc3n2)cc1 | i | i | i | i | i | i
Clc1ccc(-c2nnc3sc(-c4ccccn4)nn23)cc1 | nt | i | i[2.33 µM] | nt | nt | nt
CCN(CC)c1ccc(N=Cc2ccc([N+](=O)[O-])o2)cc1 | ? | 10µM | 2.51µM | 22.4µM | i | 39.8µM
COc1ccc(NC(=O)CN(C)S(=O)(=O)c2ccc3nc(C)sc3c2)cc1 | nt | i | i | i | nt | i
Nc1c(C(=O)Nc2ccc(F)cc2)sc2nc(-c3ccco3)ccc12 | i | i | 39.8µM | i | i | i
Cc1ccsc1/C=C1\SC(=S)N(CC2CCCO2)C1=O (stereo unspecified) | i | 10µM | 5µM | 45µM | i | 10µM
Cc1nnc(NS(=O)(=O)c2ccc(N=Nc3ccc(N)nc3N)cc2)s1 | ? | nt | nt | ? | ? | 50µM
Cc1ccc(C(=O)CN2CCN(c3ccccn3)CC2)c(C)c1 | i | i | 39.8µM | i | i | i
COc1ccc(-c2oc3c(c2C(=O)OCCO)C(OCCCO)CCC3)cc1 (stereo unspecified) | i | nt | nt | nt | i | nt
Cc1ccc(-c2noc(C3CCCN(C(=O)C4CCCCC4)C3)n2)o1 (stereo unspecified) | i | i | 11µM | i | i | i
COc1ccc(C2NC(C(=O)O)Cc3c2[nH]c2ccccc32)cc1CN1CCN(c2ccc(F)cc2)CC1 (stereo unspecified) | i | ? | i[12.7 µM] | i | i | ?
Nc1ccc2nc(SCC(=O)N3CCN(c4ccccc4)CC3)sc2c1 | i | ? | 50µM | i | i | i
O=C(COc1ccccc1Br)NCc1ccco1 | i | i | i | i | i | i
Cc1cc(C)nc(Oc2ccc(Br)cc2)n1 | i | i | i | i | nt | i
CCC1(c2ccc(Cl)cc2)NC(=O)N(Cc2ccc(C(=O)OC)cc2)C1=O (stereo unspecified) | i | i | i | i | i | i
CC1CCc2c(sc(NC(=O)COC(=O)c3ccc(O)cc3)c2C#N)C1 (stereo unspecified) | i | i | 40µM | i | i | ?
COc1cccc(CNC(=O)CSc2c3c(nc4ccc(Cl)cc24)CCCC3)c1OC | nt | nt | i | i | nt | i
CCCC1C(c2ccco2)NC(c2ccco2)CC1(C)O (stereo unspecified) | i | nt | 6.31µM | ? | i | 3.55µM
COc1ccccc1CN1CCSCC1 | i | 50µM | ? | 71µM | i | 6.3µM
CCc1c(C)sc(NC(=O)C2CC2c2ccccc2)c1C(N)=O (stereo unspecified) | i | i | 14µM | i | i | i
CCCCCOC(=O)CCN1C(=O)/C(=C2\SC(=S)N(CCC(=O)OCCCCC)C2=O)SC1=S | i | ? | nt | i | i | i
Nc1ccc(C(=O)O)c(O)c1 | i | i | i | i | i | i
COC(=O)C1=C(C)OC(N)=C(C#N)C1c1ccccc1 (stereo unspecified) | i | i | i[2.33 µM] | i | i | i
CN(CC(=O)Nc1cccc(F)c1)C(=O)c1cc(-c2cccs2)nn1-c1ccccc1 | i | ? | 50.1µM | i | i | i
O=C(CSCc1cnn(-c2ccccc2)c1-n1cccc1)NCC1CCCO1 (stereo unspecified) | i | i | 50µM | i | i | i
COc1cc(C(=O)Oc2ccc(C(=S)N3CCOCC3)cc2)cc(OC)c1OC | i | i | nt | i | i | i
CN(C(=O)c1ccc(NC(=O)Cc2ccc(NC(=O)C3CCCN(C(=O)C4CCC4)C3)cc2)cc1)C1CCCC1 (stereo unspecified) | i | nt | nt | i | i | i
